# Screens deposited in PubChem BioAssay by National Center for Advancing Translational Sciences (NCATS).
# PNC assembly inh: inhibitors of perinucleolar compartment assembly | PC3M PTB-GFP, PNC prevalence imaging, 16 h; stronger effect = lower value | activity change (PNC), negative = inhibition, % at 10 µM | actives 3.1% (n = 140,000) | AID 2417;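 active means readout at or below -70, meaning at least 70% loss of cells showing the perinucleolar compartment, a nuclear body marking cancer cells; inconclusive means readout between -30 and a set limit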;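 further: plate controls were DMSO wells for no effect and camptothecin positive control wells for full effect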
#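 Compounds are pinned in duplicate onto adhered PC3M cells stably expressing GFP-tagged PTB and incubated 16 h at 37 C. Cells are then fixed, nuclei stained with Hoechst, and PNC-positive cells counted.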
# HTT aggregate: inhibitors of mutant huntingtin aggregate formation in PC12 cells. PC12 HttQ103-GFP aggregates, Acumen cytometry, 40 h. Potency, µM (titrated, usually from 46.1 µM), inactives show top-dose activity change, negative = inhibition, actives largely listed as inhibitors. actives 1.1% (n = 220,000); active means well fitted curve in the direction sought with a large enough effect; inconclusive means small, poorly fitted or top-dose-only effect, or another doubt; inactive means no such curve, though single readings can be large; an effect the other way counts as inactive or inconclusive; further: potency means the concentration at half of the fitted maximal effect; on the % scale 0 is the no-effect control and ±100 the full control effect; nearly all actives have a fitted effect of over 60% in size
#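 Using laser scanning cytometry, GFP-positive aggregates were counted after lysis of PC12 cells induced with 100 nM tebufenozide to express HTT exon 1 Q103–GFP. Compounds were tested in titration.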
# HPGD block: inhibitors of human 15-hydroxyprostaglandin dehydrogenase (HPGD). purified HPGD, NADH fluorescence kinetic, PGE2 substrate. actives 4.3% (n = 150,000). P15428. Potency, µM, inactives show top-dose activity change, negative = inhibition, most hits filed as inhibitors; further: potency means the concentration at half of the fitted maximal effect; on the % scale 0 is the no-effect control and ±100 the full control effect
# Target sequence (P15428 whole entry, looked up): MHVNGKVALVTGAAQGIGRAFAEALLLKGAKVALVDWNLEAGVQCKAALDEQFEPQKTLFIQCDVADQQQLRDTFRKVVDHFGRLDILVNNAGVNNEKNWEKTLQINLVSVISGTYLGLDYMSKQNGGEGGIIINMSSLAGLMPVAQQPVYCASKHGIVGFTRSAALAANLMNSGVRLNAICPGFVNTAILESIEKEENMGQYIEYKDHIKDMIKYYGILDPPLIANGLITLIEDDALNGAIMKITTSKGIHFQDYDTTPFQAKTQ
#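 NADH formation kinetics: reaction with 30 uM PGE2 and 1 mM NAD+ (final), 20 nM enzyme, Tris-HCl pH 8 with Tween 20, after 15 min compound preincubation at room temperature. Fluorescence change, last versus first of five reads.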
# ALDH1A1 inh: ALDH1A1 (human) enzyme inhibition | Purified ALDH1A1, NADH fluorescence, propionaldehyde substrate | Potency, µM (doses to about 75.3 µM), inactives show at the highest dose activity, negative = inhibition, usual class: inhibitors | actives 7.3% (n = 220,000) | AID 1030;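 further: potency means the concentration at half of the fitted maximal effect; plate controls were no enzyme wells and a reference inhibitor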
# Target sequence (P00352 whole entry, looked up): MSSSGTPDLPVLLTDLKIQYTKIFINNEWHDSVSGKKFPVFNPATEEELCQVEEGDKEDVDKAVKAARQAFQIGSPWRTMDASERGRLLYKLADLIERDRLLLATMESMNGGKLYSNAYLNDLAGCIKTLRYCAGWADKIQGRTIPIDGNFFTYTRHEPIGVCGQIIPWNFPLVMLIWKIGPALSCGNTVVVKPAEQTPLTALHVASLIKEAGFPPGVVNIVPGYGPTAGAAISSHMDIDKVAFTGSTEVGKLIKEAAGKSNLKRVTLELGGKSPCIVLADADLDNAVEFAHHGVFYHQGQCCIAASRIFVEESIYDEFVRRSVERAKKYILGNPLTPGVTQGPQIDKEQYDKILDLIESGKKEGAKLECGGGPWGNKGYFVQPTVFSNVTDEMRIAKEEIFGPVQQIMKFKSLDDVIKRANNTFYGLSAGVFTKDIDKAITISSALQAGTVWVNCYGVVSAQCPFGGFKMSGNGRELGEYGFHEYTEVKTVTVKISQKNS
# HTT ATP protect: cytoprotection in Huntington HTT-Q103 PC12 cell model. PC12 HTT-Q103 induced, cytoprotection, ATP luminescence, 40 h. Potency, µM (doses to about 56.4 µM), for inactives: cytoprotection (ATP increase), actives largely listed as activators. actives 0.14% (n = 230,000); active means well fitted curve in the direction sought with a large enough effect; inconclusive means small, poorly fitted or top-dose-only effect, or another doubt; inactive means no such curve, though single readings can be large; an effect the other way counts as inactive or inconclusive; further: potency means the concentration at half of the fitted maximal effect; % of control where 0% means no effect; nearly all actives have a fitted effect of over 45% in size
#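 Compounds were screened for protection of PC12 cells against cell death after tebufenozide induction (100 nM final) of mutant Huntingtin exon 1 (Q103) fused to GFP.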
# RGS12 GoLoco inh: RGS12 GoLoco-Gai1 interaction inhibition. P63096. actives 0.44% (n = 230,000). Gai1:RGS12 GoLoco peptide FP, rhodamine, 10 min. Potency, µM (titrated, usually from 61.6 µM), for the others: top-dose activity, negative = inhibition, actives largely listed as inhibitors; active means well fitted inhibition curve with a large enough effect, not every such curve was filed as active; inactive means no such curve, though single readings can be large or run the other way; further: potency means the concentration at half of the fitted maximal effect; on the % scale 0 is the no-effect control and ±100 the full control effect; nearly all actives have a fitted effect of over 30% in size
# * marks the source's active call; other numbers are inactive results; ? = inconclusive; nt = not tested or not shown; [ ] = dose if it differs, or a comment. In the library only some 11% were active in any assay of this set; here they are far more common. Unless noted, the call rests on the fitted dose curve; in most records, active means well fitted inhibition curve with a large enough effect (not every such curve was filed as active); inconclusive means small, poorly fitted or top-dose-only effect, or another doubt; inactive means no such curve, though single readings can be large or run the other way.
SMILES,PNC assembly inh,HTT aggregate,HPGD block,ALDH1A1 inh,HTT ATP protect,RGS12 GoLoco inh
O=[N+]([O-])c1cccc(Cl)c1CSc1ccccn1,nt,17%,nt,20µM*,-67%,-1%
O=C(c1cccc(-c2nnc(-c3ccccc3)o2)c1)N1CCCCC1,?,-13%,7.9µM*,?,-23%,7%
Cc1c2oc3c(C)ccc(C(=O)N[C@@H]4C(=O)N[C@H](C(C)C)C(=O)N5CCC[C@H]5C(=O)N(C)CC(=O)N(C)[C@@H](C(C)C)C(=O)O[C@@H]4C)c3nc-2c(C(=O)N[C@@H]2C(=O)N[C@H](C(C)C)C(=O)N3CCC[C@H]3C(=O)N(C)CC(=O)N(C)[C@@H](C(C)C)C(=O)O[C@@H]2C)c(N)c1=O,nt,0.032µM*,-24%,?,-46%,34%
CN(C)CCN1CC(O)=C(c2nc3ccccc3s2)C1=N,nt,3%[9.22 µM],nt,nt,22%[10 µM],58%
COc1ccccc1NC(=O)N1CCN(c2cc(-c3ccccc3)nc3ncnn23)CC1,9,10µM*,-8%,-5%,?,0%
CC(=O)c1cccc(NC(=O)N2CCCC2C(=O)Nc2cccc(C)c2)c1 (configuration not stated),13,-4%,-7%,7%,3%[10 µM],15%
Cc1ccc(C(=O)CCC(=O)O)cc1,20,-18%,-7%,-1%,3%,12%
O=C(O)[C@@H]1[C@@H](C(=O)O)[C@@]23CCCC2=C2CC[C@@]3(C(=O)O)[C@@]3(C(=O)O)C[C@@]213,nt,nt,-8%,3%[13.5 µM],nt,5%[14.2 µM]
Cc1ccc(C(=O)Nc2nc(=O)n(C(=O)C3CC3)s2)cc1,?,23%,-10%,-1%,nt,7%
CCNc1cccc2c1C(=O)N(C)C2=O,-1,-6%,-1%,2%,5%[10 µM],-8%
CC(C)Nc1ncnc2ccc(Br)cc12,26,6.3µM*,-10%,-16%,nt,3%
CCCn1c(=O)c2c(c3ccccc31)OC(C)C(=O)N2 (configuration not stated),-88*,6%,-4%,6%,-3%[1.9 µM],4%
CC(=O)N(Cc1nc2sc(C)c(C)c2c(=O)[nH]1)C1CCCC1,nt,2%[9.22 µM],nt,-5%,13%[10 µM],19%
CCn1c(CSc2nnc(-c3cccnc3)n2-c2ccccc2C)nc2cc(C(=O)O)ccc21,-27,-23%,-17%,?,20%[1.9 µM],3.2µM*
OCCCn1c(-c2ccccc2)nc(=S)c2c1CCCC2,2,nt,-18%,2%,2.8µM*,-31%
CCOc1cc(C)cc2oc(=O)cc(-c3ccccc3)c12,-23,-7%,-12%,22µM*,-7%,6%
CO[C@H]1COC(=O)[C@H](C)COC(=O)C/C=C\[C@@H](C)[C@H](OC)COC(=O)C/C=C\[C@@H]1C,nt,nt,nt,3%[13.5 µM],-14%[10 µM],nt
COc1ccc(-c2csc(NC(=S)NC(=O)c3cccs3)n2)cc1OC,nt,-27%,nt,11µM*,-60%,28%
C[C@@]12C=CC(=O)C=C1CC[C@H]1[C@H]3CC[C@](O)(C(=O)CO)[C@]3(C)CC(=O)[C@@H]12,nt,nt,-2%,2%[20.9 µM],-8%[40.3 µM],3%[21.6 µM]
COC(=O)c1cc(-c2ccccc2)sc1NC(=O)CN1C(=O)c2ccccc2C1=O,83,3%,?,25µM*,-22%,5%
CC1=CC(C)(C)N(S(=O)(=O)c2ccc(C)cc2)c2cc(C)ccc21,-95*,-9%[9.22 µM],-18%,-1%,-82%,-1%
CN(C)S(=O)(=O)c1ccc2c(c1)nc(CCC(=O)NCC1CCCCC1)n2C,-3,8%,-2%,?,18%[10 µM],8%
CC(C)(C)C(=O)NC(=S)NNC(=O)c1ccncc1,nt,22%[9.22 µM],nt,-7%,-36%,16%
CC(=O)c1ccc(Sc2ccc(C(C)=O)cc2)cc1,-25,30%,18µM*,0%,-16%[10 µM],-4%
O=C1N/C(=C/c2cccn2-c2ccccc2)C(=O)N1Cc1ccc(F)cc1,-15,7%,-3%,?,-20%[10 µM],13%
SMILES,PNC assembly inh,HTT aggregate,HPGD block,ALDH1A1 inh,HTT ATP protect,RGS12 GoLoco inh
CC1(C)OC(c2ccccc2)=C/C(=C/C=C2C(=O)c3ccccc3C2=O)O1,nt,-6%,nt,-15%,-20%,-55%
CCOC(=O)c1ccccc1NC(=O)CN(c1ccccc1)S(=O)(=O)N(C)C,3,-11%,-5%,28µM*,12%,6%
Cc1cccc(-n2cc(CN3CCCN(C=O)CC3)c(-c3cccc(F)c3)n2)c1,nt,10%[9.22 µM],nt,10µM*,-11%[10 µM],8%
Cc1ccc(C(=O)Oc2ccc(C(=O)COC(=O)C3CC(=O)N(Cc4ccco4)C3)cc2)cc1 (configuration not stated),-19,10%,?,25µM*,13%[10 µM],-8%
COc1ccc(C2COc3c(ccc(O)c3OC)C2)c(OC)c1O (configuration not stated),nt,nt,-13%,6%,?,-1%
CCOc1ccc(C(=O)N2CCCC2)cc1,-10,-18%,7.9µM*,-1%,17%[10 µM],8%
Cn1cnc([N+](=O)[O-])c1SCC(=O)O,nt,nt,-5%,-7%[13.5 µM],-20%[10 µM],-13%[14.2 µM]
N#CC1=C2SCC(O)(c3ccccc3)N2C(=O)CC1c1ccccc1F (configuration not stated),0,-15%[9.22 µM],-15%,?,-80%,193%
O=C(CCc1ccc(S(=O)(=O)NCCc2ccccc2)cc1)NCc1ccco1,-16,9%,-12%,5µM*,-9%[1.9 µM],-2%
CCOC(=O)C1C(=O)C=C(/C=C/c2ccc(N(C)C)cc2)CC1c1ccccc1 (configuration not stated),?,?,-4%,0%,-2%[10 µM],76%
COc1ccc(CS(=O)(=O)/C(Cl)=C(/Cl)C(=O)Nc2ccc(OC)nc2)cc1,-6,?,-9%,1.6µM*,-26%[10 µM],1%
O=C(Cn1cnc2c(nnn2Cc2ccccc2F)c1=O)N1CCN(c2ccccc2)CC1,-83*,2%,-16%,?,-2%[10 µM],7%
CCCn1c(C)nc2c(NC(C)CCCN(CC)CC)nc(C)nc21 (configuration not stated),nt,nt,-12%,3%,14%,-3%
O=C(Cc1cccs1)N/N=C/C=C\c1ccco1,51,?,-20%,25µM*,3%[10 µM],-2%
CC1Cc2ccccc2N1C(=O)CSc1nnnn1C1CCCC1 (configuration not stated),?,6%,-18%,2.5µM*,15%,-4%
O=C(COc1ccc(Cl)cc1Cl)NCCC1=CCCCC1,-24,5%,nt,6%,-9%,nt
CS(=O)(=O)Nc1c(O)ccc2c1CCC[C@H]2C1=NCCN1,nt,nt,2%,6%,7%,4%
CC1C/C(=N\NC(=S)NCc2ccccc2)CC(C)(C)C1 (configuration not stated),?,-12%,-15%,25µM*,18%,14%
CCOC(=O)c1sc(S(C)=O)c2c1CCc1conc1-2 (configuration not stated),nt,-13%[9.22 µM],nt,4.5µM*,-9%[10 µM],8%
CNC(=O)CSc1nnc(-c2ccco2)n1-c1ccccc1OC,33,3%,-5%,20µM*,-20%[10 µM],3%
COCCn1c(C)cc(C2=NNC(=Nc3ccc(Cl)cc3Cl)SC2)c1C,?,0%,-11%,25µM*,?,27%
Cc1cc(CNC(=O)[C@H](C)[C@@H]2C[C@@]2(C)[C@@H](NC(=O)OCc2ccccc2)c2ccccc2)nn1C,41,-1%,-16%,?,4%,7%
COc1cccc(-c2nnc(SCC(=O)N3CCCc4ccccc43)o2)c1,?,?,28µM*,7.9µM*,0%[10 µM],10%
C=CCn1c(SCC(=O)NC(=O)NCCC)nnc1C1CCCCC1,3,-3%,-13%,5.6µM*,-33%,-8%
